# Data taken from publication PMC8384837, “Expanding the binding specificity for RNA recognition by a PUF domain”.
# Columns and labels:
# Test in all cases: yeast three-hybrid, YBZ-1, SC-Leu-His + 0.5 mM 3-AT, 4 days
# Details in all cases: tags: N-Gal4 AD-HA kept; label: inside an RPR1-promoter hybrid RNA with tandem MS2 sites; ssRNA
# [1] = biological target: PUM1 PUF domain R1-RNR (Homo sapiens, UniProt Q14671 828-1176, S863R;R864N;Q867R)
# In short: (§1)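 Sequencing with Illumina followed PCR amplification of the repeat regions from transformants grown four days on SC-Leu (input) or SC-Leu-His + 0.5 mM 3-AT (selection). The transformants were strain YBZ-1 with a LexA–MS2 coat fusion and a HIS3 reporter, carrying Pumilio-1 PUF domain libraries and matching RNA elements. The interaction score is the log change in variant frequency from input to selection, computed in log2 with a pseudocount of 1 for absent variants.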
# [2] = biological target: PUM1 PUF domain R5-GQK (Homo sapiens, UniProt Q14671 828-1176, C1007G;R1008Q;Q1011K)
# In short: as §1
# [3] = biological target: PUM1 PUF domain R5-NLS (Homo sapiens, UniProt Q14671 828-1176, C1007N;R1008L;Q1011S)
# In short: as §1
# [4] = biological target: PUM1 PUF domain R7-QGR (Homo sapiens, UniProt Q14671 828-1176, S1079Q;N1080G;E1083R)
# In short: as §1
# [5] = biological target: PUM1 PUF domain R4-ARV (Homo sapiens, UniProt Q14671 828-1176, N971A;H972R;Q975V)
# In short: as §1
# [6] = biological target: PUM1 PUF domain R3-YPR (Homo sapiens, UniProt Q14671 828-1176, C935Y;R936P;Q939R)
# In short: as §1
# [7] = biological target: PUM1 PUF domain R3-EWT (Homo sapiens, UniProt Q14671 828-1176, C935E;R936W;Q939T)
# In short: as §1
# [8] = biological target: PUM1 PUF domain R3-PHE (Homo sapiens, UniProt Q14671 828-1176, C935P;R936H;Q939E)
# In short: as §1
# [9] = biological target: PUM1 PUF domain R5-ELW (Homo sapiens, UniProt Q14671 828-1176, C1007E;R1008L;Q1011W)
# In short: as §1
# [10] = biological target: PUM1 PUF domain R5-NPE (Homo sapiens, UniProt Q14671 828-1176, C1007N;R1008P;Q1011E)
# In short: as §1
# Chain of PUM1 PUF domain R5-GQK (Q14671 828-1176 C1007G/R1008Q/Q1011K): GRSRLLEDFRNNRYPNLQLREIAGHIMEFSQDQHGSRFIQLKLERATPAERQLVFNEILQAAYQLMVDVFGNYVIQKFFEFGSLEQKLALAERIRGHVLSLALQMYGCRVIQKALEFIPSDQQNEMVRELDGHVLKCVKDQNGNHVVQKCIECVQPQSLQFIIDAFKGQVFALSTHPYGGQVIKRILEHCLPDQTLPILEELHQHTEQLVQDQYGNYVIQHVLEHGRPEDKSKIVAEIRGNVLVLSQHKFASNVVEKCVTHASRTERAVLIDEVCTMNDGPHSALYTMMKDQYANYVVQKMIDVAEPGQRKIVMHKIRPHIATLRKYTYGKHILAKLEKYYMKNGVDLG
# Chain of PUM1 PUF domain R3-EWT (Q14671 828-1176 C935E/R936W/Q939T): as the sequence (Q14671 828-1176 C1007G/R1008Q/Q1011K) above, with C108E, R109W, Q112T, G180C, Q181R, K184Q counted along it
# Chain of PUM1 PUF domain R3-YPR (Q14671 828-1176 C935Y/R936P/Q939R): as the sequence (Q14671 828-1176 C1007G/R1008Q/Q1011K) above, with C108Y, R109P, Q112R, G180C, Q181R, K184Q counted along it
# Chain of PUM1 PUF domain R4-ARV (Q14671 828-1176 N971A/H972R/Q975V): as the sequence (Q14671 828-1176 C1007G/R1008Q/Q1011K) above, with N144A, H145R, Q148V, G180C, Q181R, K184Q counted along it
# Chain of PUM1 PUF domain R1-RNR (Q14671 828-1176 S863R/R864N/Q867R): as the sequence (Q14671 828-1176 C1007G/R1008Q/Q1011K) above, with S36R, R37N, Q40R, G180C, Q181R, K184Q counted along it
# Chain of PUM1 PUF domain R5-NLS (Q14671 828-1176 C1007N/R1008L/Q1011S): as the sequence (Q14671 828-1176 C1007G/R1008Q/Q1011K) above, with G180N, Q181L, K184S counted along it
# Chain of PUM1 PUF domain R3-PHE (Q14671 828-1176 C935P/R936H/Q939E): as the sequence (Q14671 828-1176 C1007G/R1008Q/Q1011K) above, with C108P, R109H, Q112E, G180C, Q181R, K184Q counted along it
# Chain of PUM1 PUF domain R7-QGR (Q14671 828-1176 S1079Q/N1080G/E1083R): as the sequence (Q14671 828-1176 C1007G/R1008Q/Q1011K) above, with G180C, Q181R, K184Q, S252Q, N253G, E256R counted along it
# Chain of PUM1 PUF domain R5-NPE (Q14671 828-1176 C1007N/R1008P/Q1011E): as the sequence (Q14671 828-1176 C1007G/R1008Q/Q1011K) above, with G180N, Q181P, K184E counted along it
# Chain of PUM1 PUF domain R5-ELW (Q14671 828-1176 C1007E/R1008L/Q1011W): as the sequence (Q14671 828-1176 C1007G/R1008Q/Q1011K) above, with G180E, Q181L, K184W counted along it
sequence,measurement,setting,value
GGCUAGAACUAGUGGAUCCCCCGGCGCCCGGCGGCUCGAGCCCGGGUAAGUGUAAAUUGUCUGCAUGCCGCCGGGCGCCAUGCCUGCAGGUCGACUCUAGAAAACAUG,binding signal,[1],4.23 log2 enrichment (interaction score)
GGCUAGAACUAGUGGAUCCCCCGGCGCCCGGCGGCUCGAGCCCGGGUAAGUGUCAAUAGUCUGCAUGCCGCCGGGCGCCAUGCCUGCAGGUCGACUCUAGAAAACAUG,binding signal,[2],2.24 log2 enrichment (interaction score)
GGCUAGAACUAGUGGAUCCCCCGGCGCCCGGCGGCUCGAGCCCGGGUAAGUGUUAAUAGUCUGCAUGCCGCCGGGCGCCAUGCCUGCAGGUCGACUCUAGAAAACAUG,binding signal,[3],6.48 log2 enrichment (interaction score)
GGCUAGAACUAGUGGAUCCCCCGGCGCCCGGCGGCUCGAGCCCGGGUAAGUUUAAAUAGUCUGCAUGCCGCCGGGCGCCAUGCCUGCAGGUCGACUCUAGAAAACAUG,binding signal,[4],2.75 log2 enrichment (interaction score)
GGCUAGAACUAGUGGAUCCCCCGGCGCCCGGCGGCUCGAGCCCGGGUAAGUGUAAAUCGUCUGCAUGCCGCCGGGCGCCAUGCCUGCAGGUCGACUCUAGAAAACAUG,binding signal,[1],4.17 log2 enrichment (interaction score)
GGCUAGAACUAGUGGAUCCCCCGGCGCCCGGCGGCUCGAGCCCGGGUAAGUGUACAUAGUCUGCAUGCCGCCGGGCGCCAUGCCUGCAGGUCGACUCUAGAAAACAUG,binding signal,[5],0.8 log2 enrichment (interaction score)
GGCUAGAACUAGUGGAUCCCCCGGCGCCCGGCGGCUCGAGCCCGGGUAAGUGUAAGUAGUCUGCAUGCCGCCGGGCGCCAUGCCUGCAGGUCGACUCUAGAAAACAUG,binding signal,[6],3.45 log2 enrichment (interaction score)
same,binding signal,[7],4.76 log2 enrichment (interaction score)
GGCUAGAACUAGUGGAUCCCCCGGCGCCCGGCGGCUCGAGCCCGGGUAAGUGUAAAUAGUCUGCAUGCCGCCGGGCGCCAUGCCUGCAGGUCGACUCUAGAAAACAUG,binding signal,[7],4.31 log2 enrichment (interaction score)
same,binding signal,[5],4.56 log2 enrichment (interaction score)
same,binding signal,[8],4.47 log2 enrichment (interaction score)
same,binding signal,[2],2.37 log2 enrichment (interaction score)
same,binding signal,[9],2.28 log2 enrichment (interaction score)
GGCUAGAACUAGUGGAUCCCCCGGCGCCCGGCGGCUCGAGCCCGGGUAAGUGUGAAUAGUCUGCAUGCCGCCGGGCGCCAUGCCUGCAGGUCGACUCUAGAAAACAUG,binding signal,[10],4.36 log2 enrichment (interaction score)
GGCUAGAACUAGUGGAUCCCCCGGCGCCCGGCGGCUCGAGCCCGGGUAAGUGUAAUUAGUCUGCAUGCCGCCGGGCGCCAUGCCUGCAGGUCGACUCUAGAAAACAUG,binding signal,[6],0.67 log2 enrichment (interaction score)
